# According to the supplement of paper PMC4206461:
# System: Pseudomonas aeruginosa PA14 wild type
# Experiment: respiration area under curve with compound as sole nitrogen source, 24 h (OmniLog AUC (arbitrary units)); higher = more respiration / better utilisation as nitrogen source, active = 2000 or more
# Protocol: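 Biolog Phenotype MicroArray plates PM6-PM8: each di/tripeptide is the sole nitrogen source (IF-0 medium with succinate/ferric citrate and dye mix A). Tetrazolium reduction was read in the OmniLog every 15 min for 24 h at 37°C and summarised as area under the respiration curve (arbitrary units). The paper counts values below 2000 as no respiration and above 8000 as solid respiration. Replicate datasets are averaged.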
row,Compound,respiration area under curve
1,CSCC[C@H](NC(=O)CN)C(=O)O (plate: PM6),327 (inactive)
2,C[C@H](N)C(=O)N[C@@H](CC(=O)O)C(=O)O (plate: PM8),10500 (active)
3,N[C@@H](Cc1c[nH]c2ccccc12)C(=O)N[C@@H](Cc1c[nH]c2ccccc12)C(=O)O (plate: PM7),1430 (inactive)
4,CC[C@H](C)[C@H](N)C(=O)N1CCC[C@H]1C(=O)O (plate: PM6),7460 (active)
5,NC(=O)CC[C@H](NC(=O)[C@@H]1CCCN1)C(=O)O (plate: PM7),9790 (active)
6,C[C@H](NC(=O)[C@@H](N)CO)C(=O)O (plate: PM7),10900 (active)
7,CC[C@H](C)[C@H](N)C(=O)N[C@@H](Cc1ccc(O)cc1)C(=O)O (plate: PM6),2310 (active)
8,N[C@@H](CC(=O)O)C(=O)NCC(=O)O (plate: PM8),4290 (active)
9,CC(C)CC(N)C(=O)NC(Cc1c[nH]c2ccccc12)C(=O)O (stereo not given) (plate: PM7),8750 (active)
10,N[C@@H](Cc1ccc(O)cc1)C(=O)N[C@@H](CCC(=O)O)C(=O)O (plate: PM7),4890 (active)
11,NCC(=O)N[C@@H](Cc1ccccc1)C(=O)O (plate: PM6),2760 (active)
12,N[C@@H](CCC(=O)O)C(=O)N[C@@H](CC(=O)O)C(=O)O (plate: PM6),12 (inactive)
13,NC(=O)C[C@H](NC(=O)[C@@H](N)CO)C(=O)O (plate: PM8),12500 (active)
14,C[C@@H](O)[C@H](N)C(=O)N[C@@H](CCC(N)=O)C(=O)O (plate: PM8),12100 (active)
15,NCC(=O)N[C@@H](CO)C(=O)O (plate: PM6),7870 (active)
16,C[C@H](N)C(=O)N[C@@H](CCC(=O)O)C(=O)O (plate: PM6),7840 (active)
17,CC[C@H](C)[C@H](N)C(=O)N[C@@H](C)C(=O)O (plate: PM6),5290 (active)
18,N[C@@H](Cc1ccc(O)cc1)C(=O)NCC(=O)O (plate: PM7),9630 (active)
19,CSCC[C@H](N)C(=O)N[C@@H](CC(C)C)C(=O)O (plate: PM7),2580 (active)
20,N[C@@H](CCC(=O)O)C(=O)N[C@@H](CCC(=O)O)C(=O)O (plate: PM6),248 (inactive)

row,Compound,respiration area under curve
1,CC(C)C[C@H](N)C(=O)N[C@@H](CCCN=C(N)N)C(=O)O (plate: PM6),10200 (active)
2,CC(NC(=O)C(N)CC(=O)O)C(=O)O (stereo not given) (plate: PM8),8830 (active)
3,NCC(=O)N[C@@H](Cc1c[nH]c2ccccc12)C(=O)O (plate: PM6),755 (inactive)
4,CC(C)C[C@H](NC(=O)[C@@H](C)N)C(=O)O (plate: PM8),626 (inactive)
5,CC(C)C[C@H](NC(=O)[C@H](CC(C)C)NC(=O)[C@@H](N)CC(C)C)C(=O)O (plate: PM8),5700 (active)
6,N[C@@H](Cc1c[nH]c2ccccc12)C(=O)N[C@@H](CC(=O)O)C(=O)O (plate: PM7),446 (inactive)
7,CC[C@H](C)[C@H](NC(=O)[C@@H](N)CCCN=C(N)N)C(=O)O (plate: PM6),9540 (active)
8,NC(N)=NCCC[C@H](NC(=O)[C@@H]1CCCN1)C(=O)O (plate: PM8),12100 (active)
9,NC(N)=NCCC[C@H](N)C(=O)N[C@@H](Cc1c[nH]c2ccccc12)C(=O)O (plate: PM6),8730 (active)
10,NCC(=O)N[C@H](CO)C(=O)O (plate: PM8),641 (inactive)
11,CC(C)C[C@H](N)C(=O)N[C@H](CC(C)C)C(=O)O (plate: PM8),0 (inactive)
12,C[C@H](N)C(=O)N[C@@H](CCCN=C(N)N)C(=O)O (plate: PM6),10100 (active)
13,C[C@@H](O)[C@H](N)C(=O)N[C@@H](CCC(=O)O)C(=O)O (plate: PM7),7240 (active)
14,CC(C)C[C@@H](N)C(=O)NCC(=O)O (plate: PM8),0.4 (inactive)
15,C[C@@H](O)[C@H](N)C(=O)NCC(=O)O (plate: PM7),8140 (active)
16,C[C@H](N)C(=O)N[C@@H](Cc1ccccc1)C(=O)O (plate: PM6),7710 (active)
17,CSCCC(N)C(=O)NC(CCSC)C(=O)O (stereo not given) (plate: PM7),0 (inactive)
18,C[C@H](N)C(=O)N[C@@H](C)C(=O)N[C@@H](C)C(=O)O (plate: PM8),10400 (active)
19,CC(C)[C@H](N)C(=O)N[C@H](C(=O)O)C(C)C (plate: PM7),9240 (active)
20,N[C@@H](Cc1ccccc1)C(=O)N[C@@H](CC(=O)O)C(=O)O (plate: PM8),2860 (active)
